Results as given in PubChem BioAssay (EPA / NIEHS).
Records with an inconclusive call do not appear. The source made the active and inactive calls. The calls were made as follows, unless noted: active = hit-call score of the fitted dose curve at least 0.9, where 1 is the maximum; inactive = score below 0.9.

system: not listed separately; assay: ATG_VDRE_CIS: Attagene CIS-FACTORIAL HepG2 Assay for human Vitamin D Receptor Element (VDRE) (AID 2282968); details: HepG2 VDRE cis-reporter transcription, actives raise or lower the signal
Outline: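 Steps: transfect HepG2 with multiple reporter transcription units; dose chemicals 24 h; isolate RNA; RT-PCR; label with 6-FAM primer extension; HpaI digest; capillary electrophoresis. Curves fitted both directions against DMSO.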

outcome, inactive:
CC=Cc1ccc(OC)c(OC)c1
O=C(CC(=O)c1ccccc1)c1ccccc1
CCCC1O[C@@H]2C[C@H]3[C@@H]4CCC5=CC(=O)C=C[C@]5(C)[C@H]4[C@@H](O)C[C@]3(C)[C@]2(C(=O)CO)O1 (stereo partly specified)
C=COCCOCCOC=C
C=C1CC[C@H](O)C/C1=C/C=C1\CCC[C@]2(C)[C@@H]([C@H](C)/C=C/[C@H](C)C(C)C)CC[C@@H]12
O=[N+]([O-])c1cccc(Cl)c1
CN(C)C(=S)SC(=S)N(C)C
CCOc1ccc(N=Nc2ccc(C=Cc3ccc(N=Nc4ccc(OCC)cc4)cc3S(=O)(=O)O)c(S(=O)(=O)O)c2)cc1
CCCC(C)C(O)CC (stereo unspecified)
CC(=O)C1(C)CC2=C(CCCC2(C)C)CC1C (stereo unspecified)
CCCCCCC(O)CCCCCCCCCCC(=O)O (stereo unspecified)
C=CC(=O)OCCCC
Cc1cc(=O)oc2cc(N(C)C)ccc12
CCCCCCCCc1ccc(S(=O)(=O)O)cc1
O=C(O)CCCCCCCCC(=O)O
CCCCCCCCC=CCCCCCCCC1=NCCN1CCO
OCC(O)c1ccccc1 (stereo unspecified)

AC50, active:
COC(=O)c1ccc(C)cc1C1=NC(C)(C(C)C)C(=O)N1 (stereo unspecified) (tested in a mixture with another compound) 26.8 µM
CC1(C)C2=CCCC(C)(C)[C@]23CC[C@H]1C3 2 µM
CCN(CCN)c1cccc(C)c1 72.4 µM
Cc1ccc(S(=O)(=O)Oc2ccc(N=Nc3ccc(-c4ccc(N=Nc5c(O)ccc6cc(S(=O)(=O)O)cc(S(=O)(=O)O)c56)c(C)c4)cc3C)cc2)cc1 14.1 µM
CC(C)(C)OC(=O)c1ccc(O)cc1 45.4 µM
N#Cc1ccc(CC(=O)c2cccc(C(F)(F)F)c2)cc1 26.3 µM

target: Nuclear receptor subfamily 1 group I member 3 (Homo sapiens) (UniProt Q14994); assay: ATG_CAR_TRANS: Attagene TRANS-FACTORIAL HepG2 Assay for human Constitutive Androstane Receptor (CAR) (AID 2282969; active = hit-call score of the fitted dose curve at least 0.9, where 1 is the maximum;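 also: activators raise reporter mRNA above DMSO so AC50 marks induction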); details: HepG2 Attagene TRANS-FACTORIAL CAR reporter
Outline: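 Steps: transient transfection of HepG2 with multiple GAL4-UAS reporter units; 24 h compound incubation; RNA isolation, RT-PCR, 6-FAM primer extension, HpaI digest; capillary electrophoresis. Gain-of-signal relative to DMSO negative control.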

Sequence of Nuclear receptor subfamily 1 group I member 3 (Homo sapiens) (Q14994 whole entry, looked up, the tested form may be a part): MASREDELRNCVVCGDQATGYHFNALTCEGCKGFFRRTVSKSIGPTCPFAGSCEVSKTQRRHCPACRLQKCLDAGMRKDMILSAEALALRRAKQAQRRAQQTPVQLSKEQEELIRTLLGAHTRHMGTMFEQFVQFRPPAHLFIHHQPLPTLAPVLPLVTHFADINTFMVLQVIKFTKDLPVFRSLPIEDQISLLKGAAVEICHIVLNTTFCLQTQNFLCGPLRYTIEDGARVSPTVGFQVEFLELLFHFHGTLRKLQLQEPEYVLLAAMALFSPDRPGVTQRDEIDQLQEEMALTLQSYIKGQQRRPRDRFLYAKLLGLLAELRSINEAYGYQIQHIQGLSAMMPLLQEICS

outcome, inactive:
CCCCCCCC/C=C\CCCCCCCC(=O)OCC
C=CCCCCCCCCCC
O=c1c(O)c(-c2ccc(O)cc2)oc2cc(O)cc(O)c12
CN(C)C(=S)SC(=S)N(C)C
CCOc1ccc(N=Nc2ccc(C=Cc3ccc(N=Nc4ccc(OCC)cc4)cc3S(=O)(=O)O)c(S(=O)(=O)O)c2)cc1
CC(Oc1cc(Cl)ccc1Cl)C(=O)O (stereo unspecified)
CC1(C)C2=CCCC(C)(C)[C@]23CC[C@H]1C3
CCN(CCN)c1cccc(C)c1
Cc1ccc(S(=O)(=O)Oc2ccc(N=Nc3ccc(-c4ccc(N=Nc5c(O)ccc6cc(S(=O)(=O)O)cc(S(=O)(=O)O)c56)c(C)c4)cc3C)cc2)cc1
CC(=O)C1(C)CC2=C(CCCC2(C)C)CC1C (stereo unspecified)
CCCCCCC(O)CCCCCCCCCCC(=O)O (stereo unspecified)
N#Cc1ccc(CC(=O)c2cccc(C(F)(F)F)c2)cc1
C=CC(=O)OCCCC
CCCCCCCCc1ccc(S(=O)(=O)O)cc1
CC(CN=Cc1ccccc1O)N=Cc1ccccc1O (stereo unspecified)
O=C(O)CCCCCCCCC(=O)O
N#Cc1cscn1

target: Steroid hormone receptor ERR1 (Homo sapiens) (UniProt P11474); assay: ATG_ERRa_TRANS: Attagene TRANS-FACTORIAL HepG2 Assay for human Estrogen-Related Receptor alpha (ERRa) (AID 2282971; active = hit-call score of the fitted dose curve at least 0.9, where 1 is the maximum); details: HepG2 Attagene TRANS reporter, ERRa transactivation
Outline: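 HepG2 cells were transiently transfected with multiple GAL4-UAS reporter units, then dosed with compound for 24 h. Total RNA was reverse-transcribed, reporter cDNA PCR-amplified and fluorescently labelled, and fragments resolved by capillary electrophoresis; induction was compared with DMSO.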

Sequence of Steroid hormone receptor ERR1 (Homo sapiens) (P11474 whole entry, looked up, the tested form may be a part): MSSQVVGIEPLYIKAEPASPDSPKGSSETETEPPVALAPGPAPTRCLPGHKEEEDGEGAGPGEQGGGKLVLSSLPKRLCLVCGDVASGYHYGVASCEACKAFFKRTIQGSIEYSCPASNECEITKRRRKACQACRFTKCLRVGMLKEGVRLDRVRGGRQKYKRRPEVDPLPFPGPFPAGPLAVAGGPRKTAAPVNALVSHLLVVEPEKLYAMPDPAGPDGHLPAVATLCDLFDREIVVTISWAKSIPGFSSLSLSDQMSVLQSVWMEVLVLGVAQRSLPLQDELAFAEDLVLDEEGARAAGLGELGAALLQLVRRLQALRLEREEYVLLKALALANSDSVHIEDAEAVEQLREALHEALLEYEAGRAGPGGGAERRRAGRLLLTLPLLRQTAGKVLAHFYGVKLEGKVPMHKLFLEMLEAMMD

outcome, inactive:
CN1CCOCC1
CCCC1O[C@@H]2C[C@H]3[C@@H]4CCC5=CC(=O)C=C[C@]5(C)[C@H]4[C@@H](O)C[C@]3(C)[C@]2(C(=O)CO)O1 (stereo partly specified)
O=[N+]([O-])c1cccc(Cl)c1
Cc1ccc(S(=O)(=O)Oc2ccc(N=Nc3ccc(-c4ccc(N=Nc5c(O)ccc6cc(S(=O)(=O)O)cc(S(=O)(=O)O)c56)c(C)c4)cc3C)cc2)cc1
CCCCCCC(O)CCCCCCCCCCC(=O)O (stereo unspecified)
N#Cc1ccc(CC(=O)c2cccc(C(F)(F)F)c2)cc1
Nc1ccc(NCCO)c([N+](=O)[O-])c1
CCCCCCCCC=CCCCCCCCC1=NCCN1CCO

target: X-box-binding protein 1 (Homo sapiens) (UniProt P17861); assay: ATG_Xbp1_CIS: Attagene CIS-FACTORIAL HepG2 Assay for human X-box Binding Protein 1 (XBP1) (AID 2282972); details: HepG2 XBP1 cis-element reporter, Attagene multiplex; actives raise or lower the signal
Outline: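 Human hepatoma HepG2, cis-element reporter system, 24 h treatment; mRNA quantified by RT-PCR/CE fluorescence; fit relative to DMSO.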

Sequence of X-box-binding protein 1 (Homo sapiens) (P17861 whole entry, looked up): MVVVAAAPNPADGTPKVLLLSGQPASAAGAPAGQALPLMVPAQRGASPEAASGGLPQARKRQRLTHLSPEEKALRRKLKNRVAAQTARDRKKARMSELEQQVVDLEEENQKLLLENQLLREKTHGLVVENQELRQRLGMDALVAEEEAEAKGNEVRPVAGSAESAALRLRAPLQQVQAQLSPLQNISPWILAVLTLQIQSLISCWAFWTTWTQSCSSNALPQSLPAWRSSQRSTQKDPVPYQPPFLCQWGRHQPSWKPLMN

outcome, inactive:
CCc1ncc(C)[nH]1
CCCCCCCC/C=C\CCCCCCCC(=O)OCC
[Cl][Au]([Cl])[Cl]
CC=Cc1ccc(OC)c(OC)c1
C=CCCCCCCCCCC
O=c1c(O)c(-c2ccc(O)cc2)oc2cc(O)cc(O)c12
C=C(C)[C@@H]1CC=C(C)C(=O)C1
C=COCCOCCOC=C
C=C1CC[C@H](O)C/C1=C/C=C1\CCC[C@]2(C)[C@@H]([C@H](C)/C=C/[C@H](C)C(C)C)CC[C@@H]12
O=[N+]([O-])c1cccc(Cl)c1
CN(C)C(=S)SC(=S)N(C)C
CCOc1ccc(N=Nc2ccc(C=Cc3ccc(N=Nc4ccc(OCC)cc4)cc3S(=O)(=O)O)c(S(=O)(=O)O)c2)cc1
CC1(C)C2=CCCC(C)(C)[C@]23CC[C@H]1C3
CCN(CCN)c1cccc(C)c1
CCCCCC(C=O)=Cc1ccccc1
CCCC(C)C(O)CC (stereo unspecified)
Cc1ccc(S(=O)(=O)Oc2ccc(N=Nc3ccc(-c4ccc(N=Nc5c(O)ccc6cc(S(=O)(=O)O)cc(S(=O)(=O)O)c56)c(C)c4)cc3C)cc2)cc1
CC(=O)C1(C)CC2=C(CCCC2(C)C)CC1C (stereo unspecified)
N#Cc1ccc(CC(=O)c2cccc(C(F)(F)F)c2)cc1
Clc1ccc(C(c2ccccc2Cl)C(Cl)Cl)cc1 (stereo unspecified)
Nc1ccc(NCCO)c([N+](=O)[O-])c1
Cc1c(OCC(F)(F)F)ccnc1CS(=O)c1nc2ccccc2[nH]1 (stereo unspecified)
CC[N+](C)(CC)CC
Cc1cc(=O)oc2cc(N(C)C)ccc12
CCCCCCCCc1ccc(S(=O)(=O)O)cc1
CC(CN=Cc1ccccc1O)N=Cc1ccccc1O (stereo unspecified)
O=C(O)CCCCCCCCC(=O)O
N#Cc1cscn1
CCCCCCCCC=CCCCCCCCC1=NCCN1CCO
OCC(O)c1ccccc1 (stereo unspecified)
CCCCCCOCCOCCO

AC50, active:
O=C(CC(=O)c1ccccc1)c1ccccc1 45.1 µM
CC(C)(C)OC(=O)c1ccc(O)cc1 70.3 µM
